Results filed as inconclusive are left out. Where a call stands in place of a potency, no number is given. The source made the active and inactive calls. The call rests on the fitted dose curve.
What follows are compounds tested against Thyroid hormone receptor beta (Homo sapiens) (UniProt P10828) (assay: qHTS assay for small molecule agonists of thyroid hormone receptor beta signaling (AID 588545)). Conditions: TR-UAS-bla GripTite HEK 293, beta-lactamase ratio, agonist mode, 18 h; series mostly up to 76.7 µM.
Sequence of Thyroid hormone receptor beta (Homo sapiens) (P10828 whole entry, looked up): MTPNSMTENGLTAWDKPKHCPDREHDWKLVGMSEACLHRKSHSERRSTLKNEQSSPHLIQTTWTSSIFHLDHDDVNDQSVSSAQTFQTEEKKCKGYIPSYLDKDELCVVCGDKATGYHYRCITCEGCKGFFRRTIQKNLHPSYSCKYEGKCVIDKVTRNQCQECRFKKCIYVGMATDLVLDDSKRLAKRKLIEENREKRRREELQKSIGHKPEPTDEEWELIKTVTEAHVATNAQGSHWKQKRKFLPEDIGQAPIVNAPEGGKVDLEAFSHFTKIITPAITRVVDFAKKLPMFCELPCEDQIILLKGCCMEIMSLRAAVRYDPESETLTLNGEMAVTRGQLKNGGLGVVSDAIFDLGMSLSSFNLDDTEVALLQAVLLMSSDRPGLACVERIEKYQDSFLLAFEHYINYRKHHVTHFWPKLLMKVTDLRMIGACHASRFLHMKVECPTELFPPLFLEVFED
Procedure, shortened: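 In this cell-based screen, titrated compounds act on HEK 293 cells held in medium with 2% charcoal/dextran FBS, NEAA and pyruvate for 18 hrs at 37 C. Responses are expressed relative to T3 (10 nM) as 100% and basal DMSO as 0%.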

Structure (SMILES) | Potency
Cc1ccc(OP(=O)(Oc2ccc(C)cc2)Oc2ccc(C)cc2)cc1 | inactive
CN(C)c1ccc(N(C)C)cc1 | inactive
Brc1ccc(Oc2ccc(Br)cc2Br)c(Br)c1 | inactive
O=[N+]([O-])c1c(Cl)c(Cl)c(Cl)c(Cl)c1Cl | inactive
CN1CSC(=S)N(C)C1 | inactive
C=CC(=O)OCCO | inactive
CC(C)Br | inactive
CC(C)[N+](=O)[O-] | inactive
CCCC[N+](=O)[O-] | inactive
Cc1cc(-c2cc(C)c(N)c(C)c2)cc(C)c1N | inactive
Nc1cc(Cl)ccc1O | inactive
CCN(N=O)C(N)=O | inactive
N#CC(Cl)(Cl)Cl | inactive
CCCCC(CC)COC(=O)c1ccc(C(=O)OCC(CC)CCCC)c(C(=O)OCC(CC)CCCC)c1 (centres undefined) | inactive
O=C(O)C(Br)CBr (centres undefined) | inactive
Nc1c(Br)cc([N+](=O)[O-])cc1[N+](=O)[O-] | inactive
O=[N+]([O-])c1ccccc1CCl | inactive
Cc1cc(C)cc(OP(=O)(Oc2cc(C)cc(C)c2)Oc2cc(C)cc(C)c2)c1 | inactive
N#CC(Br)Br | inactive
COP(=S)(OC)SCn1nnc2ccccc2c1=O | inactive
Nc1ccc([N+](=O)[O-])cc1N | inactive
O=C(O)c1cccc(Cl)c1 | inactive
Cc1cc(N=Nc2ccccc2C)ccc1N | inactive
OCCCCO | inactive
O=[N+]([O-])c1cc(Cl)c(Cl)c(Cl)c1 | inactive
Cc1ccc2c(c1N)C(=O)c1ccccc1C2=O | inactive
COc1ccccc1N | inactive
CC(C)(C)OOC(=O)c1ccccc1 | inactive
c1ccc(N=NNc2ccccc2)cc1 | inactive
